Data: the supplement of paper PMC8371130
Structures can show the parent of a compound that is named as a salt.

Tested on: HL-1
Experiment: relative cell viability (CellTiter-Glo) vs DMSO control (% of DMSO control); higher = more viable cells
Procedure, shortened: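 HL-1 mouse atrial cardiomyocytes were seeded into 384-well plates at 1000 cells per well along with compounds at 40, 200, 1000 or 5000 nM in 0.01% DMSO. After one day, the cells were moved to a hypoxic workstation (1% O2) for 48 h and then reoxygenated for 24 h in a normal incubator, while others remained in normoxia for the same period. Cell viability was measured by CellTiter-Glo luminescence and normalised to vehicle-treated control cells.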

[1] = oxygen condition: hypoxia 48 h (1% O2) + reoxygenation 24 h, 40 nM
[2] = oxygen condition: hypoxia 48 h (1% O2) + reoxygenation 24 h, 200 nM
[3] = oxygen condition: hypoxia 48 h (1% O2) + reoxygenation 24 h, 1000 nM
[4] = oxygen condition: hypoxia 48 h (1% O2) + reoxygenation 24 h, 5000 nM
[5] = oxygen condition: normoxia 72 h, 40 nM
[6] = oxygen condition: normoxia 72 h, 200 nM
[7] = oxygen condition: normoxia 72 h, 1000 nM
[8] = oxygen condition: normoxia 72 h, 5000 nM

Row | SMILES | relative cell viability [1] | relative cell viability [2] | relative cell viability [3] | relative cell viability [4] | relative cell viability [5] | relative cell viability [6] | relative cell viability [7] | relative cell viability [8]
1 | CN1CCN(CCCN2c3ccccc3Sc3ccc(C(F)(F)F)cc32)CC1 [Trifluoperazine 2HCl] | 102 | 103 | 105 | 114 | 107 | 106 | 103 | 112
2 | CNCC[C@@H](Oc1ccccc1C)c1ccccc1 [Atomoxetine HCl] | 102 | 104 | 108 | 108 | 100 | 102 | 103 | 119
3 | Clc1ccc2nsnc2c1NC1=NCCN1 [Tizanidine HCl] | 99.5 | 106 | 106 | 108 | 105 | 106 | 98.5 | 111
4 | Clc1ccc(C(c2ccccc2Cl)C(Cl)Cl)cc1 (stereo unspecified) [Mitotane] | 108 | 105 | 107 | 102 | 104 | 110 | 106 | 121
5 | CC(C)NC[C@H](O)COc1ccc(CCOCC2CC2)cc1 [Levobetaxolol HCl] | 110 | 102 | 107 | 115 | 105 | 106 | 108 | 115
6 | O=C1c2cccc3c2[C@H](CCC3)CN1[C@@H]1CN2CCC1CC2 [Palonosetron HCl] | 103 | 109 | 112 | 97 | 101 | 103 | 86.6 | 104
7 | CC(=O)OCC(=O)[C@H]1CC[C@H]2[C@@H]3CCC4=CC(=O)CC[C@]4(C)[C@H]3CC[C@]12C [Deoxycorticosterone acetate] | 103 | 99.4 | 101 | 108 | 95.4 | 103 | 102 | 107
8 | CCOc1ccc2nc(S(N)(=O)=O)sc2c1 [Ethoxzolamide] | 100 | 101 | 96.7 | 105 | 102 | 98.8 | 102 | 108
9 | CCCN(CCC)CCc1cccc2c1CC(=O)N2 [Ropinirole HCl] | 109 | 117 | 106 | 114 | 107 | 104 | 107 | 110
10 | Nc1nc(CC(=O)Nc2ccc(CCNC[C@H](O)c3ccccc3)cc2)cs1 [Mirabegron] | 112 | 110 | 111 | 112 | 103 | 104 | 113 | 129
11 | CNC1CCCN(c2c(F)cc3c(=O)c(C(=O)O)cn(C4CC4)c3c2OC)C1 (stereo unspecified) [Balofloxacin] | 103 | 93.5 | 101 | 107 | 101 | 99.2 | 99.3 | 107
12 | C=C1c2cccc(O)c2C(=O)C2=C(O)[C@]3(O)C(=O)C(C(N)=O)=C(O)[C@@H](N(C)C)[C@@H]3[C@@H](O)[C@H]12 [Methacycline hydrochloride] | 98.1 | 99.7 | 107 | 109 | 102 | 105 | 103 | 99.7
13 | CN(C)C(=N)NC(=N)N [Metformin hydrochloride] | 98.4 | 104 | 105 | 109 | 105 | 96.6 | 104 | 109
14 | C[C@@]12C[C@@]3(O)O[C@@H](O1)[C@]1(COC(=O)c4ccccc4)[C@H]3C[C@@]12O[C@@H]1O[C@H](CO)[C@@H](O)[C@H](O)[C@H]1O [Paeoniflorin] | 106 | 102 | 108 | 118 | 107 | 111 | 109 | 118
15 | COc1cc2nc(N(C)CCCNC(=O)C3CCCO3)nc(N)c2cc1OC (stereo unspecified) [Alfuzosin hydrochloride] | 103 | 106 | 99.9 | 106 | 103 | 107 | 114 | 112
16 | CCN(CCCc1ccccc1)CCCc1ccccc1 [Alverine Citrate] | 107 | 110 | 102 | 110 | 102 | 105 | 106 | 113
17 | NC(=O)N1c2ccccc2CC(=O)c2ccccc21 [Oxcarbazepine] | 104 | 105 | 116 | 102 | 108 | 127 | 116 | 109
18 | Clc1ccc(C(Cn2ccnc2)OCc2ccc(Sc3ccccc3)cc2)c(Cl)c1 (stereo unspecified) [Fenticonazole nitrate] | 102 | 102 | 105 | 107 | 102 | 98 | 101 | 104
19 | CN1CCCC(n2nc(Cc3ccc(Cl)cc3)c3ccccc3c2=O)CC1 (stereo unspecified) [Azelastine hydrochloride] | 96.2 | 98.2 | 101 | 85.4 | 97.9 | 102 | 96.4 | 84.2
20 | COc1ccc2cc1Oc1ccc(cc1)C[C@H]1c3c(cc4c(c3Oc3cc5c(cc3OC)CCN(C)[C@@H]5C2)OCO4)CCN1C [Cepharanthine] | 98.8 | 91.7 | 87 | 49.8 | 99.4 | 86.8 | 87.5 | 11.3
21 | Nc1[nH]cnc2ncnc1-2 [Adenine] | 101 | 97.9 | 98.1 | 109 | 102 | 95.5 | 98.6 | 106

Row | SMILES | relative cell viability [1] | relative cell viability [2] | relative cell viability [3] | relative cell viability [4] | relative cell viability [5] | relative cell viability [6] | relative cell viability [7] | relative cell viability [8]
22 | Nc1nc(Cl)nc2c1ncn2[C@H]1C[C@H](O)[C@@H](CO)O1 [Cladribine] | 76.2 | 30.7 | 6.18 | 4.06 | 55.5 | 21.9 | 5.2 | 4.23
23 | C[C@H]1O[C@H](O[C@H]2[C@H](O)[C@@H](O)[C@@H](O[C@H]3[C@H](O)[C@@H](O)C(O)O[C@@H]3CO)O[C@@H]2CO)[C@H](O)[C@@H](O)[C@@H]1N[C@H]1C=C(CO)[C@@H](O)[C@H](O)[C@H]1O (stereo partly specified) [Acarbose] | 106 | 108 | 108 | 107 | 106 | 107 | 111 | 107
24 | Nc1cccc2c1CN(C1CCC(=O)NC1=O)C2=O (stereo unspecified) [Lenalidomide] | 108 | 110 | 109 | 111 | 113 | 117 | 117 | 114
25 | CN(Cc1cc(Br)cc(Br)c1N)C1CCCCC1 [Bromhexine HCl] | 97.5 | 96.2 | 99.9 | 102 | 104 | 108 | 98.4 | 108
26 | CN(Cc1ccc(C(C)(C)C)cc1)Cc1cccc2ccccc12 [Butenafine HCl] | 98.1 | 104 | 106 | 109 | 104 | 100 | 106 | 110
27 | CC1(C)O[C@@H]2[C@@H](CO[C@@]3(COS(N)(=O)=O)OC(C)(C)O[C@@H]23)O1 [Topiramate] | 97.3 | 91.8 | 108 | 100 | 104 | 107 | 98 | 98.8
28 | O=C(Nc1c(Cl)cncc1Cl)c1ccc(OC(F)F)c(OCC2CC2)c1 [Roflumilast] | 101 | 82.1 | 92.9 | 99 | 90.6 | 84.6 | 93.7 | 93.6
29 | CNC(=O)CN(CCN(CCN(CC(=O)[O-])CC(=O)NC)CC(=O)[O-])CC(=O)[O-].[Gd+3] [Gadodiamide] | 98 | 104 | 98.5 | 106 | 103 | 98.8 | 107 | 112
30 | OC(CCN1CCCCC1)(c1ccccc1)C1CC2C=CC1C2 (stereo unspecified) [Biperiden HCl] | 106 | 104 | 93.9 | 108 | 106 | 106 | 106 | 100
31 | Cc1c(-c2ccc(O)cc2)n(Cc2ccc(OCCN3CCCCCC3)cc2)c2ccc(O)cc12 [Bazedoxifene HCl] | 107 | 99.8 | 101 | 84.1 | 98.6 | 97.9 | 105 | 45.6
32 | C=CC[C@@H]1/C=C(\C)C[C@H](C)C[C@H](OC)[C@H]2O[C@@](O)(C(=O)C(=O)N3CCCC[C@H]3C(=O)O[C@H](/C(C)=C/[C@@H]3CC[C@@H](O)[C@H](OC)C3)[C@H](C)[C@@H](O)CC1=O)[C@H](C)C[C@@H]2OC | 102 | 105 | 102 | 101 | 109 | 106 | 106 | 105
33 | Nc1ccn([C@@H]2O[C@H](CO)[C@@H](O)[C@@H]2O)c(=O)n1 [Cytarabine] | 89.2 | 75.5 | 44.9 | 5.82 | 84.9 | 64.3 | 35.7 | 4.29
34 | O=C(Nc1ccccc1)OCC(CN1CCCCC1)OC(=O)Nc1ccccc1 (stereo unspecified) [Diperodon HCl] | 103 | 101 | 104 | 98.6 | 87.5 | 107 | 103 | 109
35 | NC(=O)CC[C@H](N)C(=O)O [L-Glutamine] | 98.4 | 99.1 | 103 | 105 | 102 | 97.4 | 114 | 113
36 | CNC(=O)c1cc(Oc2ccc(NC(=O)Nc3ccc(Cl)c(C(F)(F)F)c3)cc2)ccn1 [Sorafenib] | 104 | 105 | 116 | 114 | 109 | 101 | 118 | 114
37 | CCOc1cc(CC(=O)N[C@@H](CC(C)C)c2ccccc2N2CCCCC2)ccc1C(=O)O [Repaglinide] | 84.4 | 97.2 | 109 | 109 | 67.6 | 110 | 114 | 115
38 | CNCCCC12CCC(c3ccccc31)c1ccccc12 [Maprotiline hydrochloride] | 98.7 | 103 | 93.4 | 83.3 | 98.7 | 102 | 102 | 87.7
39 | O=C(O)Cc1ccccc1Nc1c(Cl)cccc1Cl [Diclofenac Diethylamine] | 103 | 107 | 105 | 113 | 110 | 115 | 120 | 113
40 | C[N+](C)(C)CC(O)CC(=O)[O-] (racemic) [DL-Carnitine hydrochloride] | 100 | 95.2 | 97.2 | 107 | 104 | 102 | 103 | 91.5
41 | Nc1[nH]cnc2ncnc1-2 [Adenine hydrochloride] | 108 | 105 | 104 | 110 | 100 | 96.4 | 103 | 107
42 | C#C[C@]1(OC(C)=O)CC[C@H]2[C@@H]3CCC4=C[C@@H](OC(C)=O)CC[C@@H]4[C@H]3CC[C@@]21C [Ethynodiol diacetate] | 97.7 | 103 | 113 | 111 | 104 | 110 | 104 | 116
